PubChem BioAssay (NCATS)
“And” between values parts separate entries of the source, which are not always exact repeats. Identical values can stand only once. Results filed as inconclusive are left out. The source holds several records for some structures; these can differ, active in one and inactive in another. The source made the active and inactive calls. Unless noted, calls follow the shape of the dose curve; as a rule, active = well fitted curve in the direction sought with a large enough effect; inconclusive = small, poorly fitted or top-dose-only effect, or another doubt; inactive = no such curve, though single readings can be large; an effect the other way counts as inactive or inconclusive.

What was measured:
[1] = target: Cytochrome P450 1A2 (Homo sapiens) (UniProt P05177); assay: p450-cyp1a2 (AID 410; calls by dose curve; also: potency is read from the fitted curve at half-maximal effect;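 as to activity change, negative = inhibition: -100% = full effect of reference inhibitor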)
Cytochrome P450 1A2 (Homo sapiens), sequence (P05177 whole entry, looked up): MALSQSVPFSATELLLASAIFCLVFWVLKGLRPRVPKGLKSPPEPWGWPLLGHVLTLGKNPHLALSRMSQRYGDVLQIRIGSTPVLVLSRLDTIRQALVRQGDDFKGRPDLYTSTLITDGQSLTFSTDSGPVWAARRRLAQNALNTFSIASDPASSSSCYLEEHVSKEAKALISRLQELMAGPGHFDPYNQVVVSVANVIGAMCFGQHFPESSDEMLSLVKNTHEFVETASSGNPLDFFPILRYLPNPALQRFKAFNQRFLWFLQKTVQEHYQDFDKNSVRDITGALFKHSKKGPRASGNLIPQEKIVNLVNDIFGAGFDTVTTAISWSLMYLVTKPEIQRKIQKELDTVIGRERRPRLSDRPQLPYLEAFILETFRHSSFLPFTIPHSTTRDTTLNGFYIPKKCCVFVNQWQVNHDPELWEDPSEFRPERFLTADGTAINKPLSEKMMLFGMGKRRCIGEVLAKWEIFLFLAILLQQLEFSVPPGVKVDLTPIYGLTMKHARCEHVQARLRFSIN
Method in brief: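 20nM CYP1A2 with 100uM Luciferin-ME (at Km) in 100mM KPO4; compound preincubated 10 min, NADPH regeneration added, 60 min at room temperature. Luciferin quantified by luminescence after detection reagent; normalized to 57 uM furafylline.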

[2] = target: Glucocorticoid receptor (Homo sapiens) (UniProt P04150); assay: GR-GFP Redistribution (AID 450;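 active = compounds whose dose series gives a full or clear partial fitted curve of increased nuclear translocation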; also: potency is read from the fitted curve at half-maximal effect); conditions: U2OS GR-GFP nuclear translocation, laser cytometry, 2 h
Glucocorticoid receptor (Homo sapiens), sequence (P04150 whole entry, looked up, the tested form may be a part): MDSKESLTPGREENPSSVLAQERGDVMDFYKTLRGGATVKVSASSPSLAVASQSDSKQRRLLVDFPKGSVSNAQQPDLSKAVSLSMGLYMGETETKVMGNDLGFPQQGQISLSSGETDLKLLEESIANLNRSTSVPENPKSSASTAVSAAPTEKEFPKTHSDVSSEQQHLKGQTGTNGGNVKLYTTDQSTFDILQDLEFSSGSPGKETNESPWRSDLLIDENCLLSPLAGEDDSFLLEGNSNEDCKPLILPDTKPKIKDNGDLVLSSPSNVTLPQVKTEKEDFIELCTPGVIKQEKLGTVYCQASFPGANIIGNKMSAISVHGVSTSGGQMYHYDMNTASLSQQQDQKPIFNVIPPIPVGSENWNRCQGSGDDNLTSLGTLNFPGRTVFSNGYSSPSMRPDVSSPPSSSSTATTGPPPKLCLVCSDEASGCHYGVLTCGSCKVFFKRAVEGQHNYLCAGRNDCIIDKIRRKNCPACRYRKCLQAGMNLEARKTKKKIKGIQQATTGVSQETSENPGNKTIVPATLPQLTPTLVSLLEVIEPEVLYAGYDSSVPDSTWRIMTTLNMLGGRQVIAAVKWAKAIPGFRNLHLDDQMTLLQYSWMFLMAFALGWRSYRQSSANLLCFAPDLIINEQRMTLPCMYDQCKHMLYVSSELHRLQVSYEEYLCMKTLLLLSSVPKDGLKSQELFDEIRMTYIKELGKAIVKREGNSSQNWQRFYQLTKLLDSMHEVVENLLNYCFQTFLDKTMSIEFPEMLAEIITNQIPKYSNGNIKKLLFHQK

[3] = target: Glucocorticoid receptor (Homo sapiens) (UniProt P04150); assay: GR-EFC Redistribution (AID 451; calls by dose curve; also: potency is read from the fitted curve at half-maximal effect); conditions: CHO-K1 GR-EFC translocation, beta-gal luminescence, 2 h
Method in brief: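 CHO-K1 cells stably expressing nuclear-localized β-gal enzyme acceptor and GR fused C-terminally to the enzyme donor fragment; ligand-driven nuclear translocation restores β-gal by complementation. Compounds titrated up to 46 uM final, 2 h at 37 °C; luminescence read.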

[4] = target: Mitogen-activated protein kinase 10 (Mus musculus) (UniProt Q61831); assay: JNK3 AlphaScreen Assay (AID 530; active = well fitted curve in either direction with a large enough effect, not every such curve was filed as active;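 also: kinase came from lysate of stimulated human HepG2 cells; signal reports phosphorylation of biotinylated GST-cJun 1-79 at Ser73 with 10 µM ATP; % is scaled to controls: 0 for no effect and ±100 for the full control effect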)
Method in brief: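 Inhibitors reduce antibody binding to phosphorylated biotin-cJun, lowering AlphaScreen luminescence. Lysates from HepG2 cells pre-activated by IL-1beta plus TNF-alpha supplied JNK3; compounds were titrated.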

[5] = target: 3',5'-cyclic-AMP phosphodiesterase 4B (Homo sapiens) (UniProt Q07343); assay: qHTS Assay for Inhibitors of PDE-IV (AID 607; active = well fitted activation curve with a large enough effect in the main read-out, with a control signal flat, not every such curve was filed as active; also: potency is read from the fitted curve at half-maximal effect)
3',5'-cyclic-AMP phosphodiesterase 4B (Homo sapiens), sequence (Q07343 whole entry, looked up): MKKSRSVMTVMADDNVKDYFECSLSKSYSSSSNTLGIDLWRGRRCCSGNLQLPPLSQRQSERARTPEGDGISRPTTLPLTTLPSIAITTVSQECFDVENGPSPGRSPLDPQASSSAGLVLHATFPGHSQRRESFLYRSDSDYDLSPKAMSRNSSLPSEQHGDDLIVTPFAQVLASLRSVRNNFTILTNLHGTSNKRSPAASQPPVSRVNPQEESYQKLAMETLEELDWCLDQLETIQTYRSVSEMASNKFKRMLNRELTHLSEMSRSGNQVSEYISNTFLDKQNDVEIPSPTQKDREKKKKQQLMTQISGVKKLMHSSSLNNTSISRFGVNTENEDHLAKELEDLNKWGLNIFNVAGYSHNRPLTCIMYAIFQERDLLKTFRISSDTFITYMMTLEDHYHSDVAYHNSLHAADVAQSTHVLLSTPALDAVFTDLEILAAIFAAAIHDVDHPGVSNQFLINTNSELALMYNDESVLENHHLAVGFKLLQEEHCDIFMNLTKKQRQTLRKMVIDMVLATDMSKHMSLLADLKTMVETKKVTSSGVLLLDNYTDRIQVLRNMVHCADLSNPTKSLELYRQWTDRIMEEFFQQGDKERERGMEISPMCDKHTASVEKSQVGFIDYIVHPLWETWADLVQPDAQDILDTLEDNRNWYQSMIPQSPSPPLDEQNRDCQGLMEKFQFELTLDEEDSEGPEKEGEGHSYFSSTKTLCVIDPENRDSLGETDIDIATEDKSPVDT
Method in brief: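 Cell-based read-out of cAMP via a modified cyclic nucleotide-gated channel and membrane potential dye (535/590 nm) in HEK293 cells expressing PDE4 endogenously. Compounds tested up to 22.9 uM final; 100 uM RO 20-1724 reference.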

[6] = qHTS Assay for Lipid Storage Modulators (AID 1519; calls by dose curve); conditions: Drosophila S3 cells, BODIPY lipid droplet/cell ratio, laser cytometry, cells loaded with oleic acid
Method in brief: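 Cells seeded at 5,000 per well were treated with compounds over a concentration series and loaded with oleic acid (400 uM, as added). Lipid droplet fluorescence (488 nm excitation, 500-530 nm channel) was read by laser-scanning cytometry and normalized to 20 uM Triacsin C.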

[7] = target: Ubiquitin carboxyl-terminal hydrolase 1 (Homo sapiens) (UniProt O94782); assay: Inhibitors of USP1/UAF1: Pilot qHTS (AID 504865);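 also: rhodamine fluorescence freed from ubiquitin-rhodamine substrate followed over time; top concentration of the series differs between compounds; % is scaled to controls: 0 for no effect and ±100 for the full control effect; nearly all actives have a fitted effect of over 35% in size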
Ubiquitin carboxyl-terminal hydrolase 1 (Homo sapiens), sequence (O94782 whole entry, looked up): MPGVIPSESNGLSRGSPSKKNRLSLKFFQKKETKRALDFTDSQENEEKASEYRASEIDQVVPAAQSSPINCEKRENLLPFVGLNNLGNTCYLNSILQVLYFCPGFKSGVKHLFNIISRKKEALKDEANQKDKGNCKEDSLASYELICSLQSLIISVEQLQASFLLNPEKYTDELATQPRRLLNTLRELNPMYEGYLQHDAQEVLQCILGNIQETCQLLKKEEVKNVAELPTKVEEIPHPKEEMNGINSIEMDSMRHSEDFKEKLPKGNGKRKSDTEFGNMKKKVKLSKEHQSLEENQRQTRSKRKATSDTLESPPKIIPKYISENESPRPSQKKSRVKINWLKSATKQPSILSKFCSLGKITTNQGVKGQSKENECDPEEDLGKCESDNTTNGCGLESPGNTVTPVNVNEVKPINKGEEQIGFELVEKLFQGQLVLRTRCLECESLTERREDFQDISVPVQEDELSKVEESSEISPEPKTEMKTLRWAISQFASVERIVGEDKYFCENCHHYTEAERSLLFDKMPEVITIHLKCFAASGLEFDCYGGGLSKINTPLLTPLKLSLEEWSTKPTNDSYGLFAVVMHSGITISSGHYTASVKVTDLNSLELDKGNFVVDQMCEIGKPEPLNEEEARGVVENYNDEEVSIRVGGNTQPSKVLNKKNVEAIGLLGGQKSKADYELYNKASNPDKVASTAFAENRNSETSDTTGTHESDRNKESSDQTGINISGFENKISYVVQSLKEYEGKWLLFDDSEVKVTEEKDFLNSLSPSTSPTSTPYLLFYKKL
Method in brief: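 Enzyme-free wells gave the negative control, while test wells held 1nM USP1/UAF1 preincubated with compound for 15 min at room temperature. Ub-Rho at 150nM final started the reaction, and fluorescence at 480/540 nm was recorded kinetically.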

[8] = target: DNA dC->dU-editing enzyme APOBEC-3G (Homo sapiens) (UniProt Q9HC16); assay: qHTS for inhibitors of Vif-A3G interactions: Validation (AID 588379); also: 0% is about no effect
DNA dC->dU-editing enzyme APOBEC-3G (Homo sapiens), sequence (Q9HC16 whole entry, looked up): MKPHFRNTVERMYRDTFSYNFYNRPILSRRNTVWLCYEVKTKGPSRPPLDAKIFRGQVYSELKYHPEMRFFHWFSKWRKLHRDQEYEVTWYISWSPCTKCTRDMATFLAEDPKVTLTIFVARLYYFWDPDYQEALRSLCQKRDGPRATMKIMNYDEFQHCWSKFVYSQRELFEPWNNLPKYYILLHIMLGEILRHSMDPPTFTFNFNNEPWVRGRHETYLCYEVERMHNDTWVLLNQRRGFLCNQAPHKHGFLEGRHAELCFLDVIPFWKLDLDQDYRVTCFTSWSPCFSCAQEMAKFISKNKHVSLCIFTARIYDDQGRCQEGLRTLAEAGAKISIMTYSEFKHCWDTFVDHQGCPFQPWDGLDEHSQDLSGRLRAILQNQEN
Method in brief: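 HeLa cells stably expressing Vif and A3G-eYFP, 700 cells/well, incubated overnight at 37 deg C, then exposed to compound overnight at 37 deg C. Inhibition of Vif-mediated degradation read as increased yellow fluorescence (Ex 488/Em 500-530) by laser-scanning cytometry.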

[9] = system: Zika virus NS2B-NS3 protease; assay: Primary screen GU AMC qHTS for Zika virus inhibitors (AID 1347154);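 also: 0% = no-inhibitor control and -100% = no-enzyme control; nearly all actives have a fitted effect of over 70% in size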
Method in brief: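 Unlinked Zika NS2B hydrophilic domain/NS3 protease domain noncovalent complex (25 nM final) in 10 mM Tris-HCl pH 8.0, 0.01% Tween 20, with AMC peptide substrate. Fluorescence (ex 340, em 450 nm) change over 15 min, room temperature; percent inhibition fitted to 4-parameter Hill equation.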

[10] = Primary qHTS for small molecule stabilizers of the endoplasmic reticulum resident proteome: Secreted ER Calcium Modulated Protein (SERCaMP) assay (AID 1508630); also: % is scaled to controls: 0 for no effect and ±100 for the full control effect
Method in brief: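 GLuc-SERCaMP-expressing SH-SY5Y cells, pretreated 16 h with compound, are challenged with thapsigargin to empty ER calcium stores; after 4 h, coelenterazine is added directly to the medium and luminescence is imaged.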

[11] = AP1 Signaling Pathway (AID 357; active = well fitted curve in either direction with a large enough effect, not every such curve was filed as active;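 also: ME-180 reporter cells stimulated with EGF at its EC50 level; % is scaled to controls: 0 for no effect and ±100 for the full control effect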); conditions: ME-180 AP-1-bla reporter, EGF-induced, beta-lactamase ratio, 5 h; at 17.2 µM (top of the series)
Method in brief: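 Titration-series screen for positive or negative modulators of EC50 EGF-induced signaling in ME-180 cells carrying an AP-1-driven beta-lactamase reporter. After 5 hours at 37 degrees Celsius, CCF4 460nm/530nm emission ratio gave %Activity; AC50 values derived.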

[12] = Stat Signaling Pathway (AID 446; active = well fitted curve in either direction with a large enough effect, not every such curve was filed as active;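 also: ME-180 cervical cancer cells given 40 pM IL-6 alongside compound; SIE-controlled beta-lactamase reporter measured as 460/530 nm FRET emission ratio; % is scaled to controls: 0 for no effect and ±100 for the full control effect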); conditions: ME-180 SIE beta-lactamase reporter, IL-6 stimulated, 5 h; at 17.2 µM (top of the series)
Method in brief: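 Reporter line: ME-180 cervical carcinoma, SIE-beta-lactamase. Treatment: compound with 40 pM IL-6, 5 hrs, 37 C, in low-serum OPTI-MEM with 10 mM HEPES pH 7.3. Detection: 460/530 nm fluorescence.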

[13] = target: Cytochrome P450 3A4 (Homo sapiens) (UniProt P08684); assay: qHTS Assay for Activators of Cytochrome P450 3A4 (AID 885); also: nearly all actives have a fitted effect of over 65% in size
Cytochrome P450 3A4 (Homo sapiens), sequence (P08684 whole entry, looked up): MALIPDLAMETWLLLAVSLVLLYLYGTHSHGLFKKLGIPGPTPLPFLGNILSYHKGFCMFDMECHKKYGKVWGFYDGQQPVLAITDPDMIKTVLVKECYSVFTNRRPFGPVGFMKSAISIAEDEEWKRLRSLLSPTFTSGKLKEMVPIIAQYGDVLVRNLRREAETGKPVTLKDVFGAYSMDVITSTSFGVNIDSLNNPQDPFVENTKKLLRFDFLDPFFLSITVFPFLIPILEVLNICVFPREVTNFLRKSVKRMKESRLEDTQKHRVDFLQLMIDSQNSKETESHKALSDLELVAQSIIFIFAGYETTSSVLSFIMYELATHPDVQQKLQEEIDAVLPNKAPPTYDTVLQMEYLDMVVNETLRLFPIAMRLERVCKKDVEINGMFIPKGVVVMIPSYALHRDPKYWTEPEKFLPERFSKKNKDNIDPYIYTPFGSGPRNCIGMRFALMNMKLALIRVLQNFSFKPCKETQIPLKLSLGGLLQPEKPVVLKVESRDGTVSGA
Method in brief: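 Signal was normalized against complete inhibition by 57 uM ketoconazole. The reaction used 20nM CYP3A4 with 25uM Luciferin-PPXE, 10-min compound preincubation and a 60-min NADPH-supported step at RT.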

[14] = NFAT Signaling Pathway (AID 444; active = well fitted curve in either direction with a large enough effect, not every such curve was filed as active); conditions: Jurkat NFAT-bla M1, carbachol, beta-lactamase ratio, 5 h; at 17.2 µM (top of the series)
Method in brief: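 Jurkat cells carrying an NFAT-driven β-lactamase reporter and co-transfected muscarinic M1 receptor were treated with compound plus carbachol (1 uM final, an EC50 level) for 5 h at 37 °C. CCF4 loading followed for 1 h at RT; 460/530 nm ratio gave %activity.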

[15] = measured here: cell count channel max response
[16] = measured here: lipid channel max response

SMILES	Potency [1]	Potency [2]	Potency [3]	Potency [4]	Potency [5]	activity change, negative = inhibition ([6]; at 57.5 µM (top of the series))	max response [6, 15]	max response [6, 16]	Potency [7]	Potency [8]	Potency [9]	Potency [10]	activity change, negative = inhibition [11]	activity, negative = inhibition [12]	Potency [13]	activity change, negative = inhibition ([6]; at 25.7 µM (top of the series))	activity change, negative = inhibition [14]
CN1CCN(CCc2ccc(Cl)c(Cl)c2)CC1	25.1 µM (active)	> 46 µM (inactive)	> 46 µM (inactive)	inactive	inactive	-0.655% (inactive)	-14.6%	-12.9%	inactive	inactive	inactive	inactive					
N[C@H](Cc1cnc[nH]1)C(=O)O						-0.699% (inactive)	-9.8%	-11.7%	inactive	inactive	inactive	inactive					
CCN(CC)CCOC(=O)C1(c2ccc([N+](=O)[O-])cc2)CCCC1	3.98 µM (active) and 3.16 µM (active)	> 20.6 µM (inactive) and > 46 µM (inactive)	> 20.6 µM (inactive) and > 46 µM (inactive)	inactive	inactive and 4.77 µM (active)	-3.02% (inactive)	-8.14% and -12.9%	-19.2% and -15.6%	inactive	inactive	inactive	inactive	3.14% (inactive)	6.83% (inactive)	inactive	-0.418% (inactive)	
CC(C)NC[C@@H](O)COc1ccc(COCCOC(C)C)cc1	inactive	> 20.6 µM (inactive) and > 46 µM (inactive)	> 20.6 µM (inactive) and > 46 µM (inactive)	inactive		0.281% (inactive)	2.54% and -5.68%	6.08% and -6.81%		inactive	inactive	inactive	-0.912% (inactive)	15.4% (inactive)		-1.04% (inactive)	3.53% (inactive)
